Assay results published in PubChem BioAssay AID1159580 (chemical genetic matrix, 2015).
The campaign covered roughly 5,500 compounds. About 2,000 (36%) were called active. Roughly 18% stayed inconclusive and do not appear here. Cut-off read from the data, not from the text of the source: active = normalized growth mostly below about 0.91 (no sharp cut-off); inconclusive = no clear call, values can overlap the other calls; inactive = mostly above about 0.92. The list shows a part of the results.

Test: chemical genetic growth profiling, strain panel (AID 1159580);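 note: tested at 20 µM; growth read once vehicle control cultures reached saturation at 30 °C; 1 = growth at the plate median or of vehicle wells; lower values mean less growth of the strain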
Conditions: growth OD

Measured: normalized growth

COc1ccc(-c2c(O)c3c(OC)c4c(cc3oc2=O)OC(C)(C)C=C4)cc1
active: S. cerevisiae deletion strains, locus YLR418C, strain cdc73, stronger effect = lower value 0.833 | S. cerevisiae deletion strains, locus YML032C, strain rad52, stronger effect = lower value 0.901 | S. cerevisiae deletion strains, locus YNL307C, strain MCK1, stronger effect = lower value 0.84 | S. cerevisiae deletion strains, locus YOL147C, strain pex11, stronger effect = lower value 0.928 | S. cerevisiae deletion strains, locus YOR316C, strain cot1, stronger effect = lower value 0.916 | S. cerevisiae deletion strains, locus YPR119W, strain clb2, stronger effect = lower value 0.928 | S. cerevisiae deletion strains, locus YPR163C, strain tif3, stronger effect = lower value 0.908
inactive: S. cerevisiae deletion strains, locus YJL187C, strain SWE1, stronger effect = lower value 0.952 | S. cerevisiae deletion strains, locus YJR066W, strain TOR1, stronger effect = lower value 0.934 | S. cerevisiae deletion strains, locus YKL009W, strain mrt4, stronger effect = lower value 0.935 | S. cerevisiae deletion strains, locus YKL068W, stronger effect = lower value 0.969 | S. cerevisiae deletion strains, locus YKL085W, strain MDH1 (second series), stronger effect = lower value 0.97 | S. cerevisiae deletion strains, locus YKL085W, strain MDH1, stronger effect = lower value 0.97 | S. cerevisiae deletion strains, locus YKL160W, strain elf1, stronger effect = lower value 0.936 | S. cerevisiae deletion strains, locus YKR001C, strain vps1, stronger effect = lower value 0.97 | S. cerevisiae deletion strains, locus YKR026C, strain gcn3, stronger effect = lower value 0.947 | S. cerevisiae deletion strains, locus YKR091W, strain srl3, stronger effect = lower value 0.954 | S. cerevisiae deletion strains, locus YLL001W, strain dnm1, stronger effect = lower value 0.968 | S. cerevisiae deletion strains, locus YLL026W, stronger effect = lower value 0.959 | S. cerevisiae deletion strains, locus YLL041C, strain sdh2, stronger effect = lower value 0.942 | S. cerevisiae deletion strains, locus YLR027C, strain aat2, stronger effect = lower value 0.965 | S. cerevisiae deletion strains, locus YLR039C, strain RIC1, stronger effect = lower value 1.01 | S. cerevisiae deletion strains, locus YLR058C, strain SHM2, stronger effect = lower value 0.949 | S. cerevisiae deletion strains, locus YLR102C, strain apc9, stronger effect = lower value 0.958 | S. cerevisiae deletion strains, locus YLR113W, strain HOG1, stronger effect = lower value 0.907 | S. cerevisiae deletion strains, locus YLR221C, strain rsa3, stronger effect = lower value 0.962 | S. cerevisiae deletion strains, locus YLR258W, strain gsy2, stronger effect = lower value 0.962 | S. cerevisiae deletion strains, locus YLR262C, strain YPT6 (second series), stronger effect = lower value 0.885 | S. cerevisiae deletion strains, locus YLR262C, strain YPT6, stronger effect = lower value 0.987 | S. cerevisiae deletion strains, locus YLR268W, strain sec22, stronger effect = lower value 0.91 | S. cerevisiae deletion strains, locus YLR320W, strain mms22, stronger effect = lower value 0.921 | S. cerevisiae deletion strains, locus YLR330W, strain CHS5, stronger effect = lower value 0.96 | S. cerevisiae deletion strains, locus YLR342W, strain FKS1, stronger effect = lower value 0.939 | S. cerevisiae deletion strains, locus YLR357W, strain rsc2, stronger effect = lower value 1 | S. cerevisiae deletion strains, locus YLR370C, strain arc18, stronger effect = lower value 0.95 | S. cerevisiae deletion strains, locus YLR371W, strain rom2, stronger effect = lower value 0.98 | S. cerevisiae deletion strains, locus YLR384C, strain iki3, stronger effect = lower value 0.954 | S. cerevisiae deletion strains, locus YML016C, strain PPZ1, stronger effect = lower value 0.958 | S. cerevisiae deletion strains, locus YML120C, strain ndi1, stronger effect = lower value 0.964 | S. cerevisiae deletion strains, locus YML124C, strain tub3, stronger effect = lower value 0.96 | S. cerevisiae deletion strains, locus YMR058W, strain fet3, stronger effect = lower value 0.961 | S. cerevisiae deletion strains, locus YMR078C, strain ctf18, stronger effect = lower value 0.942 | S. cerevisiae deletion strains, locus YMR125W, strain sto1, stronger effect = lower value 0.971 | S. cerevisiae deletion strains, locus YMR129W, stronger effect = lower value 0.95 | S. cerevisiae deletion strains, locus YMR205C, strain PFK2, stronger effect = lower value 0.909 | S. cerevisiae deletion strains, locus YMR223W, strain ubp8, stronger effect = lower value 0.928 | S. cerevisiae deletion strains, locus YMR231W, strain pep5, stronger effect = lower value 0.95 | S. cerevisiae deletion strains, locus YMR307W, strain GAS1, stronger effect = lower value 1.1 | S. cerevisiae deletion strains, locus YNL067W, strain RPL9B, stronger effect = lower value 0.967 | S. cerevisiae deletion strains, locus YNL071W, strain lat1, stronger effect = lower value 0.922 | S. cerevisiae deletion strains, locus YNL128W, strain TEP1, stronger effect = lower value 0.997 | S. cerevisiae deletion strains, locus YNL183C, strain NPR1, stronger effect = lower value 0.911 | S. cerevisiae deletion strains, locus YNL209W, strain ssb2, stronger effect = lower value 0.959 | S. cerevisiae deletion strains, locus YNL233W, strain BNI4, stronger effect = lower value 0.965 | S. cerevisiae deletion strains, locus YNL248C, strain rpa49, stronger effect = lower value 0.967 | S. cerevisiae deletion strains, locus YNL250W, strain rad50, stronger effect = lower value 0.913 | S. cerevisiae deletion strains, locus YNL271C, strain bni1, stronger effect = lower value 1 | S. cerevisiae deletion strains, locus YNL298W, strain CLA4, stronger effect = lower value 0.962 | S. cerevisiae deletion strains, locus YNL322C, strain KRE1 (second series), stronger effect = lower value 0.961 | S. cerevisiae deletion strains, locus YNL322C, strain KRE1, stronger effect = lower value 0.949 | S. cerevisiae deletion strains, locus YNR049C, strain mso1, stronger effect = lower value 0.965 | S. cerevisiae deletion strains, locus YNR052C, strain pop2, stronger effect = lower value 0.946 | S. cerevisiae deletion strains, locus YOL012C, strain htz1 0.954 | S. cerevisiae deletion strains, locus YOR001W, strain rrp6, stronger effect = lower value 0.969 | S. cerevisiae deletion strains, locus YOR061W, strain CKA2, stronger effect = lower value 0.952 | S. cerevisiae deletion strains, locus YOR069W, strain VPS5, stronger effect = lower value 0.952 | S. cerevisiae deletion strains, locus YOR070C, strain gyp1, stronger effect = lower value 0.94 | S. cerevisiae deletion strains, locus YOR080W, strain dia2, stronger effect = lower value 0.971 | S. cerevisiae deletion strains, locus YOR083W, strain WHI5, stronger effect = lower value 0.953 | S. cerevisiae deletion strains, locus YOR106W, strain vam3, stronger effect = lower value 0.971 | S. cerevisiae deletion strains, locus YOR136W, strain idh2, stronger effect = lower value 0.959 | S. cerevisiae deletion strains, locus YOR144C, strain elg1, stronger effect = lower value 0.942 | S. cerevisiae deletion strains, locus YOR184W, strain ser1, stronger effect = lower value 0.971 | S. cerevisiae deletion strains, locus YOR231W, strain MKK1, stronger effect = lower value 0.969 | S. cerevisiae deletion strains, locus YOR265W, strain rbl2, stronger effect = lower value 0.937 | S. cerevisiae deletion strains, locus YOR270C, strain vph1, stronger effect = lower value 0.923 | S. cerevisiae deletion strains, locus YOR290C, strain snf2, stronger effect = lower value 0.938 | S. cerevisiae deletion strains, locus YPL051W, strain arl3, stronger effect = lower value 0.951 | S. cerevisiae deletion strains, locus YPL078C, strain atp4, stronger effect = lower value 0.967 | S. cerevisiae deletion strains, locus YPL106C, strain sse1, stronger effect = lower value 1.01 | S. cerevisiae deletion strains, locus YPL240C, strain hsp82, stronger effect = lower value 0.95 | S. cerevisiae deletion strains, locus YPL241C, strain CIN2, stronger effect = lower value 0.938 | S. cerevisiae deletion strains, locus YPL256C, strain CLN2, stronger effect = lower value 0.933 | S. cerevisiae deletion strains, locus YPR141C, strain kar3, stronger effect = lower value 0.958 | S. cerevisiae deletion strains, locus YPR167C, strain met16, stronger effect = lower value 0.94 | S. cerevisiae deletion strains, strain wtn01, stronger effect = lower value 0.958 | S. cerevisiae strains, strain wild type, stronger effect = lower value 0.993
